# Compounds without any hit were thinned out: in the full panel of roughly 83,000, 20% have a hit.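 Results are percent growth after 48 hours of single-concentration exposure. 100 means growth as in untreated cells, lower positive values show inhibition; negative values down to -100 show cell death.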 Values without a mark were called inactive. Activity calls are given as the source filed them.
# System: SR leukemia
# Assay: NCI-60 one-dose screen, 48 h (100 = growth as untreated, 0 = no growth, -100 = all killed)
# Settings: 10 µM
# Protocol: Growth inhibition of the SR human tumor cell line is measured as a screen for anti-cancer activity. Cells are grown in 96 well plates and exposed to the test compound for 48 hours. Compounds are tested at a single concentration, which is 10^-5 M for most compounds. The reported endpoint is percent growth (GI% or GIPRCNT), where numbers from 0 - 100% represent growth inhibition, and numbers from -100% - 0 represent cell death. For example, a value of 40 represents 60% growth inhibition. A value of 0 means no net growth occurred over the course of the experiment. A value of -40 indicates 40% of cells at the beginning of the experiment died by the end of the experiment. A value of -100 means all cells are dead at the end of the experiment.
# NCI-60 Human Tumor Cell Lines Screen was performed using the standard one-dose NCI protocol, which is described in more detail at https://dtp.cancer.gov/discovery_development/nci-60/default.htm.
# Compounds with GIPRCNT values below 10 were considered active. Activity score was based on GIPRCNT using the following formula: […]
# Score is 0 for GIPRCNT values of 100 or above, 50 for GIPRCNT values of 0, and 100 for GIPRCNT values of -100.
row,SMILES,growth
1,CCC(C)/C=C(C)/C=C/C(=O)c1c(O)c(-c2ccc(O)cc2)c[nH]c1=O (stereo not given),13%
2,NCCc1cc(O)c(O)cc1O,98%
3,N#C[Se]CCCNS(=O)(=O)C1CC2C=CC1C2 (stereo not given),7.66% (active)
4,O=[N+]([O-])c1cccc([As]=[As]c2cccc([N+](=O)[O-])c2)c1 (stereo not given),-32% (active)
5,O=C(Nc1ccc(S(=O)(=O)F)cc1)Oc1ccccc1,99.9%
6,O=C(O)C1[O][Sb][O]C1C(=O)O (stereo not given),70%
7,COC(=O)C(=[N+]=[N-])C(=O)OC,100%
8,O=C(CCc1ccco1)NC1CCN(CC2(c3ccc(Cl)cc3)CCC2)CC1,-24.6% (active)
9,CC(/C=N/N=C(N)N)=N/N=C(N)N,78.4%
10,CCN1CC2(CN(CC)C1=S)C(=O)NC(=O)NC2=O,114%
11,CC12CCC(=O)C=C1CCC1C2CCC2(C)C(C(=O)COC(=O)Cc3ccc(N(CCCl)CCCl)cc3)CCC12 (stereo not given),-2.48% (active)
12,Nc1ncnc2c1c(C(=O)NO)cn2C1OC(CO)C(O)C1O (stereo not given),-7.79% (active)
13,FC(F)=C(F)c1ccccc1,80.4%
14,C/C(=N/OC(=O)N(C)C)c1cc(Cl)ccc1Cl,90.7%
15,O=C(/C=C/c1ccccc1)N[C@@H](CO)Cc1cnc[nH]1,93.6%
16,N#[N+]c1nc2nc(N)[nH]c(=O)c2[nH]1,94.2%
17,c1ccc(CCN2CCCCC2Cc2ccccc2)cc1 (stereo not given),88.5%
18,CC(=O)C1CCC2C3CC=C4CC(OC(=O)Cc5ccc(N(CCCl)CCCl)cc5)CCC4(C)C3CCC12C (stereo not given),52.7%
19,CC(C)OC(=S)[S-].[Au+].c1ccc([PH+](c2ccccc2)c2ccccc2)cc1,3.82% (active)
20,CN1C(=O)NC(=O)C(N=Nc2ccc(Cl)cc2)C1=O (stereo not given),100%

row,SMILES,growth
1,CCN(CC)CCOc1c(C(C)C)cccc1C(C)C,-1.29% (active)
2,O=C1C=CC(=O)C2C1C1(Cl)C(Cl)=C(Cl)C2(Cl)C1(Cl)Cl (stereo not given),36.5%
3,NC(=O)C(Cl)Cl,99.5%
4,Nc1c(Br)cc([N+](=O)[O-])cc1[N+](=O)[O-],111%
5,CN(Cc1cccnc1)N=O,98.4%
6,C=CC(O)CN1CC1CC (stereo not given),89.9%
7,O=S(=O)(c1ccc(Cl)cc1)C(Cl)(Cl)Cl,15.1%
8,CCCC(C)(C)c1ccc2c(c1)OC(C)(C)[C@@H]1CC=C(C)C[C@@H]21,95.7%
9,CC(C)(O)/C=C/C(=O)[C@](C)(O)[C@H]1[C@H](O)C[C@@]2(C)[C@@H]3CC=C4[C@@H](C=C(O)C(=O)C4(C)C)[C@]3(C)C(=O)C[C@]12C,-7.28% (active)
10,CC(=O)O[C@H]1CCC2(C)C(=CCC3C2CCC2(C)/C(=N/OC(=O)c4ccc(N(CCCl)CCCl)cc4)CCC32)C1 (stereo not given in full),-24.9% (active)
11,S=P(NC1CCCCC1)(N1CC1)N1CC1,104%
12,CCC(CC)(c1ccccc1)C(OC(N)=O)c1ccccc1 (stereo not given),72.8%
13,COc1ccc(C(=O)c2ccc([As]=O)cc2)cc1 (stereo not given),-23.8% (active)
14,CC(C)[C@]12O[C@H]1[C@@H]1O[C@]13[C@]1(O[C@H]1C[C@H]1C4=C(CC[C@@]13C)C(=O)OC4)[C@@H]2OC(=O)OC(C)(C)C,3.66% (active)
15,C[C@]12CCc3sc(-c4ccc(Cl)cc4)nc3C1=CC[C@@H]1[C@@H]2CC[C@]2(C)C(=O)CC[C@@H]12,10.9%
16,COc1cc(C2CC(=O)Nc3nc(N)[se]c32)c(OC)c2c1OCO2 (stereo not given),107%
17,NC(Cc1ccc(O)cc1)C(=O)N/N=C/c1ccc(N(CCCl)CCCl)cc1 (stereo not given),18%
18,CN=C(NN)NN,94.8%
19,CC(=O)O[C@@H]1C2=C(C)C3(CC3)[C@@](C)(O)C(=O)C2=C[C@@]1(C)CO,4.56% (active)
20,O=C1NC(=S)NC(=O)C1=Cc1ccccc1,121%

# — PubChem BioAssay (NCI)
